Hits are enriched below; roughly 11% of the tested compounds scored in any of these assays.
L3MBTL1 block: qHTS Assay for the Inhibitors of L3MBTL1. Lethal(3)malignant brain tumor-like protein 1 (Homo sapiens), Q9Y468. AID 485360, 2010. AlphaScreen L3MBTL1–H3K9me1 peptide binding. Potency, µM (top dose mostly 57.1 µM), for the others: at the top dose activity, negative = inhibition, most hits filed as inhibitors. hit rate 0.66% among 230,000; note: potency is the fitted concentration of half-maximal effect; % is set by controls: 0 for no effect and ±100 for the full control effect; nearly all actives have a fitted effect of over 60% in size
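L3MBTL1 50 nM + b-AHA-H3(1-15)K9me1 75 nM, 30 min RT; compound added, 30 min RT; streptavidin donor/Ni-chelate acceptor beads 10 ug/mL each final, 30 min RT dark; AlphaScreen read.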
BAZ2B inh: qHTS Assay for Inhibitors of BAZ2B | Potency, µM (series often up to 114 µM), for inactives: top-dose activity change, negative = inhibition, usual class: inhibitors | AlphaScreen BAZ2B-H3K14Ac peptide displacement | Bromodomain adjacent to zinc finger domain protein 2B (Homo sapiens), Q9UIF8 | hit rate 4.4% among 360,000; note: potency is the fitted concentration of half-maximal effect; % is set by controls: 0 for no effect and ±100 for the full control effect; nearly all actives have a fitted effect of over 60% in size
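AlphaScreen luminescence quantifies BAZ2B engagement of H3K14Ac peptide; the protein and biotinylated peptide are both at 50 nM final, buffer PBS pH 7.4 with 0.01% Tween-20, all steps at room temperature.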
PI5P4K alpha inh: qHTS for Inhibitors of phosphatidylinositol 5-phosphate 4-kinase (PI5P4K). Phosphatidylinositol 5-phosphate 4-kinase type-2 alpha (Homo sapiens), P48426. hit rate 1.2% among 330,000. max response, %. AID 652105, 2013. PI5P4Kalpha enzyme, ADP-Glo luminescence, 60 min; active compounds read low; active = max response of -50% or lower; inconclusive = between -30% and -50%; inactive = -30% or higher; note: value at the top dose of about 77 µM; % is set by controls: 0 for no effect and ±100 for the full control effect
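PI5P4Kalpha ADP-Glo assay; 5 microM ATP final; 60 min RT reaction; HEPES pH 7.4/EGTA/CHAPS, 5% DMSO; controls lacking substrate or enzyme; luminescent end-point.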
G9a inh: qHTS Assay for Inhibitors of Histone Lysine Methyltransferase G9a; Histone-lysine N-methyltransferase EHMT2 (Homo sapiens), Q96KQ7; G9a H3K9 monomethylation, AlphaScreen, 2 h; Potency, µM (series often up to 102 µM), for inactives: top-dose activity, negative = inhibition, most hits filed as inhibitors; hit rate 8.8% among 350,000; AID 504332, 2011; note: potency is the fitted concentration of half-maximal effect; % is set by controls: 0 for no effect and ±100 for the full control effect; nearly all actives have a fitted effect of over 75% in size
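G9a (20 nM) preincubated 15 min RT with compounds, then 500 nM biotinylated H3K9 peptide and 20 uM SAM added; 2 h RT reaction. Monomethyl-H3K9 product detected by AlphaScreen with anti-H3K9me1 antibody, streptavidin donor and anti-rabbit IgG acceptor beads.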
HP1b chromo inh: HTS for Inhibitors of HP1-beta Chromodomain Interactions with Methylated Histone Tails; AlphaScreen HP1-beta / biotin-H3K9me3 peptide binding; Potency, µM (doses to about 114 µM), for the others: at the top dose activity change, negative = inhibition, actives largely listed as inhibitors; hit rate 0.56% among 390,000; note: potency is the fitted concentration of half-maximal effect; nearly all actives have a fitted effect of over 70% in size
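AlphaScreen: HP1-beta (50 nM) preformed 30 min with biotin-H3(1-18)K9me3 peptide (50 nM) in PBS pH 7.4, 0.01% Tween-20. Compound added for 30 min at RT, then streptavidin donor/nickel chelate acceptor beads (10 ug/mL) for 30 min.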
JMJD2A Tudor inh: qHTS Assay for Inhibitors of JMJD2A-Tudor Domain; Lysine-specific demethylase 4A (Homo sapiens), O75164; AlphaScreen JMJD2A-Tudor / H3K4me3 peptide binding; Potency, µM (doses to about 114 µM), for inactives: top-dose activity change, negative = inhibition, usual class: inhibitors; hit rate 4.4% among 390,000; note: potency is the fitted concentration of half-maximal effect; % is set by controls: 0 for no effect and ±100 for the full control effect; nearly all actives have a fitted effect of over 50% in size
The depositor's hits bear a star; u = inconclusive; x = not tested or not shown; [ ] = dose if it differs, or a comment. Unless noted, calls come from the whole dose curve; as a rule, active = well fitted inhibition curve with a large enough effect; inconclusive = small, poorly fitted or top-dose-only effect; inactive = no such curve, though single readings can be large or run the other way.

SMILES	L3MBTL1 block	BAZ2B inh	PI5P4K alpha inh	G9a inh	HP1b chromo inh	JMJD2A Tudor inh
Cc1cccc(NC(=S)NNC(=O)c2ccc3c(c2)OCO3)c1	4.8%	-9.7%	-7.6	44.7µM*	24.7%	-24.3%
CCN(c1ccc(OC)cc1)S(=O)(=O)c1c(C(=O)N2CCCCCC2)c(C)n(C)c1C	x	-19.5%	x	0.8%[59 µM]	23.1%	-20.7%
CC(=O)OCCN(C)c1cc(SC(C)C)c2nonc2c1[N+](=O)[O-]	-24.9%	u	3.1	50.1µM*	-0.8%	u
COc1ccc(C)cc1NCc1ccc(OC)c(C)c1OC	u	22.4µM*	9.3	8.91µM*	u	20µM*
CCN(CC)S(=O)(=O)c1ccc(OC)c(NC(=O)/C=C/c2ccco2)c1	-0.4%	70.8µM*	-26.0	x	u	-5.1%[11.4 µM]
Nc1nc(NCC2CCC(CNS(=O)(=O)c3cccc4ccccc34)CC2)nc2ccccc12 (stereo not given)	x	x	x	25.1µM*	x	x
CN(C)CCN(C(=O)c1ccc(S(=O)(=O)N(C)c2ccccc2)cc1)c1nc2cc3c(cc2s1)OCCO3	x	u	-6.4	39.8µM*	-10.6%	u
Cc1nn(S(=O)(=O)c2cccc([N+](=O)[O-])c2)c(C)c1S(=O)(=O)N1CCOCC1	x	-27.1%	5.0	-4.3%[59 µM]	83.6%	79.4µM*
COc1ccc2nc(C(F)(F)Cl)c(C#N)c(N)c2c1	1.0%	-7.8%	2.1	-0.7%	10.8%	-22.3%
O=[N+]([O-])c1ccc(CSc2nnc(Cc3ccccc3)o2)cc1	x	-32.6%	0.2	44.7µM*	13.9%	-29.5%
CCCCc1cc(=O)oc2cc(C)c3c(C)coc3c12	x	-13.6%	x	16.6%[59 µM]	42.1%	49.7%
CCOC(=O)C1=NOC2C3CC(C12)C1C(=O)N(CCc2ccc(OC)c(OC)c2)C(=O)C31 (stereo not given)	x	u	-9.5	x	u	35.5µM*
O=C(Cc1cccs1)N1CCN(c2nc(-c3ccc(Cl)cc3)cs2)CC1	-9.7%	-6.4%	x	70.8µM*	-12.1%	-22.3%
Cc1ccc(/C=C2/N=C(c3ccccc3)NNC2=O)cc1	3.7%	-20.2%	0.6	14.1µM*	11.7%	-34.1%
COC(=O)C1=C(C)N(CC2CCCO2)C(=O)/C1=C\c1ccc(O)cc1 (stereo not given)	x	u	-5.6	u	u	35.5µM*
CC(=O)N1CCN(c2ccc(NCc3ccc(C)cc3)cc2)CC1	-17.3%	44.7µM*	x	12.6µM*	-23.9%	u
CCN(CC)CCOC(=O)C(Cc1cccc2ccccc12)CC1CCCO1 (stereo not given)	x	50.1µM*	1.2	-21.6%	u	20µM*
COc1ccc(OC)c(C2CC(=O)Oc3c2c(=O)n(C)c2ccccc32)c1 (stereo not given)	x	-13.0%	x	-13.1%[59 µM]	12.4%	-19.8%
Cc1cccc(OCc2nnc(SCC(=O)Nc3ccc(C)cc3C)o2)c1	x	11.6%	x	15.6%[59 µM]	14.4%	u
O=C(N/N=C/c1ccc([N+](=O)[O-])o1)C(O)c1ccccc1 (stereo not given)	x	-0.1%	1.4	-4.3%	51.2%	-7.4%
O=C(NNS(=O)(=O)c1ccc(F)cc1)c1ccccc1	4.0%	3.4%	1.2	x	6.1%	14.1µM*
Cc1cc(C(=O)N/N=C/c2cc(Cl)cc([N+](=O)[O-])c2O)c2ccccc2n1	u	39.8µM*	-28.8	u	u	56.2µM*
COc1ccc(C(=O)NCC(=O)N/N=C/c2ccco2)cc1OC	x	-7.9%	-0.3	70.8µM*	28.5%	-8.2%
O=c1c(=O)n(O)c2ccccc2n1O	5.0%	39.8µM*	x	10µM*	6.8%	50.1µM*
CCn1c(CN2CCN(c3cccc(Cl)c3)CC2)nc2c1c(=O)[nH]c(=O)n2C	x	-22.1%	x	-25.5%[59 µM]	16.9%	-31.5%
